Test results published in PubChem BioAssay AID651947 (Broad Institute, 2012).
Measured potencies and affinities stand elsewhere. Results filed as inconclusive are left out. The source made the active and inactive calls.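 How the source made its calls: active means luminescence drop in HepG2 cells whose fitted half-effect dose is at most twice the top valid dose; inconclusive means flat curve with 30 to 70% signal loss, or unreliable fit; inactive means the rest.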

Test: HepG2 hepatoma cell viability loss – plate reader, dry powder, cytotoxicity control, dose response (AID 651947)
Settings: ATP luminescence (CellTiter-Glo), 48 h, stronger effect = lower value; at 26 µM unless noted

Row | Structure (SMILES) | max activity
1 | c1ccc(COc2nnc(-c3ccccc3)o2)cc1 | -50.7% [at 1.6 µM] (inactive)
2 | c1ccc(CSc2nnc(-c3ccco3)o2)cc1 | -42.4% [at 6 µM] (inactive)
3 | FC1(F)CN(CCSc2nnc(-c3ccccc3)o2)C1 | -36.2% [at 0.8 µM] (inactive)
4 | Cc1cccc(-c2nnc(SCc3ccccc3)o2)c1 | -20.2% [at 0.38 µM] (inactive)
5 | c1ccc(CSc2nnc(-c3ccncc3)o2)nc1 | -29.6% [at 6 µM] (inactive)
6 | COc1ccc(-c2nnc(SCc3ccccc3)o2)cc1 | -23.7% [at 6 µM] (inactive)
7 | COc1cccc(CSc2nnc(-c3ccccc3)o2)c1 | 25.7% (inactive)
8 | c1ccc(-c2nnc(SC3CCCCC3)o2)cc1 | -38.4% (inactive)
9 | O=C(Cc1ccccc1)c1nnc(-c2ccccc2)o1 | -24.7% [at 0.8 µM] (inactive)
10 | FC(F)(F)CNCCSc1nnc(-c2ccccc2)o1 | -10% [at 12 µM] (inactive)
11 | Fc1cccc(CSc2nnc(-c3ccccc3)o2)c1 | -9.21% [at 12 µM] (inactive)
12 | Clc1ccccc1-c1nnc(SCc2ccccc2)o1 | -37.6% [at 6 µM] (inactive)
13 | Fc1ccc(-c2nnc(SCc3ccccn3)o2)cc1 | -30.7% [at 1.6 µM] (inactive)
14 | Clc1ccc(-c2nnc(SCc3cn(-c4ccccc4)nn3)o2)cc1 | -13% [at 3 µM] (inactive)
15 | c1ccc(Cn2cc(CSc3nnc(-c4ccccc4)o3)nn2)cc1 | -41.8% (inactive)
16 | c1ccc(CSc2nnc(C3CCCC3)o2)cc1 | -59.1% [at 6 µM] (inactive)
